Laboratory results as given in PubChem BioAssay AID651958 (The Scripps Research Institute Molecular Screening Center, 2012).
The campaign covered roughly 370,000 compounds. About 2,000 (0.54%) were called active. The sample as a whole holds a higher share of actives than the screen did. A number with no mark means an inactive call. Rule as the data show it: active = inhibition above about 30%; inactive = the rest.

system: Crimean-Congo hemorrhagic fever virus L polyprotein viral ovarian tumor (vOTU) protease domain; assay: CCHFV vOTU protease inhibitors, primary screen, biochemical, Pep-AMC substrate, fluorescence (AID 651958); conditions: at 11.5 µM, hits give high values; also: 0% = vehicle wells with enzyme and 100% = no enzyme wells

SMILES	inhibition
Cc1ccc(C(C(=O)NC2CCCC2)N(Cc2ccco2)C(=O)CCC(=O)Nc2ccccn2)cc1 (stereo unspecified)	3.43%
N#C/C(=C\c1ccccc1)c1n[nH]c(Cn2cncn2)n1	4.11%
O=C1C2C3C=CC(C4CC34)C2C(=O)N1/N=C/c1ccc(-c2ccccc2[N+](=O)[O-])o1 (stereo unspecified)	13.7%
CSCC(=O)N1CCCC(C(=O)c2cc(F)ccc2F)C1 (stereo unspecified)	-7.31%
CCCCC(O)(CCCC)C(=O)NN(C(=O)CCl)c1ccccc1	8.68%
COc1ccc(N2CCN(C3CCCCC3NS(=O)(=O)c3ccccc3)CC2)cc1 (stereo unspecified)	19.5%
CCOc1ccccc1NC(=O)c1cc(S(=O)(=O)N2CCC3(CC2)OCCO3)ccc1F	-13.4%
CC1(C)CC(=O)C(N=Nc2c(F)cccc2F)=C(O)C1	10.4%
CC(C)CCNC(=O)Cn1c(=O)oc2cc(S(=O)(=O)N3CC(C)CC(C)C3)ccc21 (stereo unspecified)	7.1%
COc1ccc(C(=O)COC(=O)c2ccc([N+](=O)[O-])s2)cc1OC	34.1% (active)
Cc1ccc2[nH]c(=O)c(CC=C(Cl)Cl)c(C)c2c1	3.16%
C=CCn1c(SCc2cccc(F)c2)nc2cc(C(=O)N3CCC(C(N)=O)CC3)ccc2c1=O	14.2%
Cc1ccc(NC(=S)NCCN2CCOCC2)cc1	36.5% (active)
CCN(CC)C(=O)C1=C(C)N(Cc2ccc(C(C)(C)C)cc2)C(=O)C(CC(=O)NCc2cccc3ccccc23)C1 (stereo unspecified)	31.8% (active)
COc1cc(OC)cc(C(=O)NCCN2CCC3(CC2)C(=O)NCN3c2ccccc2)c1	-10.2%
Cc1cc(NS(=O)(=O)c2ccccc2)no1	-7.1%
CCc1ccc(C2C(C#N)=C(N)N(N(C)C)C3=C2C(=O)CCC3)s1 (stereo unspecified)	1.4%
CSc1ccccc1NC(=O)CN(C)CC(=O)Nc1cccc(Br)c1	0.92%

SMILES	inhibition
O=C(CSc1nc2[nH]ncc2c(=O)[nH]1)Nc1ccc(F)cc1	-2.83%
COc1ccccc1N=Nc1c(O)[nH]c(=S)[nH]c1=O	38.1% (active)
CCOC(=O)N1CCC(C(N)=O)CC1	8.61%
COc1c(F)c(F)c(-c2csc(N)n2)c(F)c1F	-1.03%
Cc1cc(OC(C)C(=O)Nc2ccc(S(=O)(=O)Nc3onc(C)c3C)cc2)cc(C)c1Cl (stereo unspecified)	35.2% (active)
CCNC(=S)N1CCN(c2ncccn2)CC1	43.8% (active)
COc1ccc2c(c1)[C@@]13CCCCC1[C@@H](C2)NCC3 (stereo partly specified)	-1.34%
Cc1cccc(N)c1SC1CCCCC1O (stereo unspecified)	-10%
Cc1nn(CCCC(=O)NCc2ccccc2Cl)c(=O)c2nccn12	3.6%
COc1ccc(CN2C(CC(=O)Nc3cccnc3)c3ccc(C(F)(F)F)cc3S2(=O)=O)cc1 (stereo unspecified)	1.05%
CC(C)(C)OC(=O)NC(Cc1ccccc1)C(=O)NC(CSC1CCCCO1)C(=O)NN (stereo unspecified)	-4.89%
C=CCC[C@@H](CCCCC)OC(=O)/C=C/[C@@H](O)[C@H](O)C[C@H](O)CC=C	32.8% (active)
Clc1ccc(CSc2nnc([C@@H]3CCCN3)o2)cc1	2.88%
COc1cc(CCC(=O)OCC(=O)Nc2cccc(S(N)(=O)=O)c2)cc(OC)c1OC	-0.39%
CCOC(=O)c1c(C)[nH]c2c1-c1ccccc1C(=O)C2=O	108% (active)
CC(C)C[C@H](NC(=O)C1CCC(CNC(=O)[C@@H]2CCCN2C(=O)OC(C)(C)C)CC1)C(=O)O (stereo partly specified)	-6.89%
CCOc1ccc(NC(=O)CCCCCN2C(=O)[C@@H]3Cc4ccccc4CN3C2=O)cc1	13.7%
O=C(O)Cc1csc(NC(=O)CSc2nnnn2-c2ccc(O)cc2)n1	-4.88%
